Screens (PubChem BioAssay)
Compounds with a hit are over-represented: about 3.4% of the library has one in this group of screens.
PP1 inh = PP1-alpha phosphatase inhibitors, primary screen, counter-screen for PP5 inhibitor project, biochemical, fluorescence, OMFP substrate, single point | Serine/threonine-protein phosphatase PP1-alpha catalytic subunit (Homo sapiens), P62136 | purified PP1alpha | inhibition, % at 6.7 µM | 320,000 compounds, 0.9% hits | AID 2235, 2010;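 active means inhibition above the mean inhibition of all tested compounds plus 3 SD, computed separately for each screening campaign, cut at about 15% in these data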
Target sequence (P62136 whole entry, looked up): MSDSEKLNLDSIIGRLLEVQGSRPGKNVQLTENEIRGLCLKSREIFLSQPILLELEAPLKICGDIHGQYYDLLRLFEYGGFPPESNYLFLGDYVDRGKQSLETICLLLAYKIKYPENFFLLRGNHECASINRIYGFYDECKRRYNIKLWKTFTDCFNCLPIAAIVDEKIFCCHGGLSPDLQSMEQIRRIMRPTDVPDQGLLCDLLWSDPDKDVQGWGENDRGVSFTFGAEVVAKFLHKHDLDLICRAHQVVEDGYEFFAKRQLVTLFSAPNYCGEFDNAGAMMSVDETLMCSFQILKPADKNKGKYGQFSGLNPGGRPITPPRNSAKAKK
PP5 inh = PP5 phosphatase inhibitors, primary screen, biochemical, fluorescence. purified PP5c, OMFP substrate fluorescence. inhibition, % at 6.7 µM. 320,000 compounds, 0.18% hits;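 active means inhibition above the campaign's mean inhibition across all tested compounds plus 3 SD, cut at about 9.5% in these data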;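 further: 0% = DMSO only and 100% = 100 µM cantharidin control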
PAFAH1B3 inh = PAFAH1B3 enzyme inhibitors, primary screen, biochemical, fluorescence polarization, human; inhibition, % at 3.39 µM; 340,000 compounds, 0.28% hits; Platelet-activating factor acetylhydrolase IB subunit alpha1 (Homo sapiens), Q15102; recombinant PAFAH1B3, FP-rhodamine probe;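 active means inhibition above the screen-wide average of all tested compounds plus 3 SD, cut at about 25% in these data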;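 further: 0% = enzyme with DMSO only and 100% = wells lacking PAFAH1B3 protein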
Target sequence (Q15102 whole entry, looked up): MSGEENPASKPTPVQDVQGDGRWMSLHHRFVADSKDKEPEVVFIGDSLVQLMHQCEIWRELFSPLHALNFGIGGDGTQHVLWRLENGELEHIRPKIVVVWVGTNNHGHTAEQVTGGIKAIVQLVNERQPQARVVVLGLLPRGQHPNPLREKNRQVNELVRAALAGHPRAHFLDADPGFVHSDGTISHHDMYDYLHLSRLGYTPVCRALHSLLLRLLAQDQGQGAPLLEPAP
pPAFAH FP inh = pPAFAH enzyme inhibitors, primary screen, biochemical, fluorescence polarization, human; recombinant pPAFAH, FP-rhodamine probe fluorescence polarization; inhibition, % at 3.39 µM; 330,000 compounds, 1.5% hits; AID 463082, 2010;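 active means inhibition above the mean inhibition across the screen plus 3 SD, cut at about 25% in these data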;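 further: inhibitors block binding of the rhodamine activity-based probe so polarization drops; 0% = enzyme with DMSO and 100% = wells lacking pPAFAH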
PAFAH2 FP inh = PAFAH2 enzyme inhibitors, primary screen, biochemical, fluorescence polarization, human; recombinant PAFAH2, FP-rhodamine activity probe; 340,000 compounds, 0.99% hits; inhibition, % at 3.39 µM; Platelet-activating factor acetylhydrolase 2, cytoplasmic (Homo sapiens), Q99487;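 active means inhibition above the mean over all tested compounds plus 3 SD, cut at about 30% in these data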;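 further: inhibitors block probe labeling of enzyme so polarization drops; 0% = enzyme with DMSO and 100% = wells lacking PAFAH2 protein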
PAFAH1B2 inh = PAFAH1B2 enzyme inhibitors, primary screen, biochemical, fluorescence polarization, human; Platelet-activating factor acetylhydrolase IB subunit alpha2 (Homo sapiens), P68402; recombinant PAFAH1B2, FP-rhodamine activity probe; inhibition, % at 3.39 µM; 340,000 compounds, 1.2% hits; AID 492953, 2010;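 active means inhibition above the mean of all tested compounds plus 3 SD, cut at about 24% in these data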;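 further: 0% = enzyme with DMSO and 100% = wells lacking PAFAH1B2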
* = called active by the depositor; . = no result given.

SMILES	PP1 inh	PP5 inh	PAFAH1B3 inh	pPAFAH FP inh	PAFAH2 FP inh	PAFAH1B2 inh
CCC(Sc1nc2ccsc2c(=O)n1Cc1ccc(C(=O)O)cc1)C(=O)Nc1ccc(C)c(Cl)c1 (configuration not stated)	16.6*	3.3	-11.9	-2.0	-7.6	-4.9
COc1cc(Cl)cc(C(c2c(C(=O)O)[nH]c3ccccc23)c2c(C(=O)O)[nH]c3ccccc23)c1O	2.2	-1.0	14.6	11.6	7.6	83.3*
Cc1cccc(N2CCN(C(=O)N3CCCCC3)CC2)c1C	-4.4	1.7	7.8	28.5*	23.4	-3.0
CCCCn1c(N)c(N(CC(C)C)C(=O)c2cc3ccccc3cc2OC)c(=O)[nH]c1=O	.	.	9.4	.	0.1	0.4
COC(=O)c1ccc(C(=O)OC)c(NC(=S)N2CCN(c3ccccn3)CC2)c1	-1.6	1.4	-3.5	-0.7	-4.6	4.2
COC(=O)Cc1ccc(NC(=S)NCCO)cc1	-5.3	-4.0	3.9	0.8	-0.2	2.5
Oc1c(Br)cc(Br)cc1C=Nc1cccc2ncccc12	7.7	6.5	8.4	27.8*	13.9	3.8
CC(=O)Nc1nnc(SCC(=O)Nc2nc(C)cs2)s1	-1.3	0.4	11.6	4.5	5.8	4.4
COc1ccc(Nc2nnc(C)c(=O)[nH]2)c(OC)c1	-4.9	-1.1	8.1	5.2	-14.5	0.5
Cc1ccc(C2C(C#N)=C(N)SC(N)=C2C#N)o1	-0.8	8.7	.	29.3*	.	.
CC1CCc2cc(F)ccc2N1S(=O)(=O)c1ccc(F)cc1 (configuration not stated)	0.5	1.2	5.2	2.9	1.2	15.4
COC(=O)c1sc(NC(=S)NNC(=O)c2c(Br)c(C)nn2C)c(C(=O)OC)c1C	2.2	2.5	13.4	20.5	30.0*	6.6
O=C(CN1C(=O)S/C(=C\c2cc(Cl)c(O)c(Cl)c2)C1=O)Nc1ccccc1	0.5	4.6	15.0	25.5*	11.9	1.4
C#Cc1cccc(N2C(=O)C3C4C=CC(C3C2=O)C2C(=O)N(c3cccc(C#C)c3)C(=O)C42)c1 (configuration not stated)	.	.	-8.4	.	-11.3	-3.4
COc1cccc(NC(=O)CCC2CCN(C(=O)c3cncs3)CC2)c1	-7.2	5.0	-0.7	-6.3	-2.3	9.8
CCOc1ccc(-n2c(SCC(=O)Nc3ccc(CC)cc3)nc3n[nH]c(C)c3c2=N)cc1	16.3*	1.7	-3.1	7.2	-9.6	-0.3
CCCCNC(=O)C1CC(c2cccc(F)c2)=NO1 (configuration not stated)	-1.1	0.5	6.4	5.2	4.3	5.7
CCN(CC)c1ccc(C(=C2C=CC(=[N+](CC)CC)C=C2)c2ccc(S(=O)(=O)O)cc2S(=O)(=O)[O-])cc1	.	.	13.6	.	17.7	8.7
CC(NC(=O)c1cc2cc(Br)ccc2oc1=N)c1ccccc1 (configuration not stated)	-1.1	-1.2	1.9	6.5	9.3	37.0*
CC1CCC(NC(=O)c2cccc(S(=O)(=O)N3CCN(C)CC3)c2)CC1 (configuration not stated)	-2.6	0.4	3.6	3.6	4.7	25.5*
CC(C)c1ccc(C(C)NCCS(=O)(=O)c2ccc(Br)cc2)cc1 (configuration not stated)	5.3	5.6	-4.6	1.6	-5.2	26.0*
O=C(O)c1cccc(S(=O)(=O)Nc2ccc(N3CCCCC3)cc2)c1	.	.	15.7	26.7*	-1.8	4.7
Oc1ccccc1Nc1nc(NCc2ccco2)c2ccccc2n1	7.0	5.8	11.9	7.8	4.5	1.2
CC12CC3CC(C)(C1)CC(C(=O)N1CCN(C(=O)c4ccco4)CC1)(C3)C2	-2.0	-0.1	11.2	6.0	5.9	35.5*
COc1ccc(N(CC(=O)Nc2cc(C)cc(C)c2)S(=O)(=O)c2ccccc2[N+](=O)[O-])c(OC)c1	1.1	0.5	-4.6	1.8	-5.9	-1.1
SMILES	PP1 inh	PP5 inh	PAFAH1B3 inh	pPAFAH FP inh	PAFAH2 FP inh	PAFAH1B2 inh
CCCCc1nnc(NC(=O)CN2C(=O)NC3(CCCCC3)C2=O)s1	1.4	-0.9	1.8	1.2	1.9	-1.8
COC(=O)c1cc(C)sc1NC(=O)C1CC(=O)NN1Cc1ccccc1 (configuration not stated)	-1.9	0.7	0.4	5.7	5.5	-1.1
O=S1(=O)CCOC[C@H](Cc2ccccc2)N1Cc1ccc(F)cc1	-7.7	1.6	5.0	-8.5	-0.1	32.7*
O=C(O)C(c1ccccc1)N1C(=O)/C(=C\c2ccc(O)c(O)c2)SC1=S (configuration not stated)	1.6	3.1	0.2	30.2*	-11.2	-80.0
O=C(COc1ccccc1[N+](=O)[O-])N/N=C/C=C/c1ccco1	-0.7	3.7	10.1	5.1	10.3	2.4
CCN(CC)c1ccc(/C=C(\C#N)C(=O)c2ccc(Br)cc2)cc1	-4.9	-5.6	41.0*	-4.0	81.1*	55.2*
Cc1cc(C(=O)N/N=C/c2c3ccccc3cc3ccccc23)n[nH]1	4.3	1.6	12.1	7.7	6.5	5.5
CCCCOc1ccc(C(=O)OCC(=O)NC2CCCC2)cc1	1.8	1.1	1.1	24.9*	84.6*	2.3
CSc1ccccc1NC(=O)NCCCl	3.7	2.4	6.4	-3.2	-7.4	-5.4
Cc1ccc(SCc2nc3ccccc3n2CC(=O)Nc2c(C)cccc2C)cc1	16.0*	1.2	-12.0	-2.4	-8.3	3.7
CCC(CC)Nc1ccc(C(CC(N)=O)NC(=O)Cc2cccc3ccccc23)cc1[N+](=O)[O-] (configuration not stated)	17.3*	1.7	-3.3	0.6	-8.2	2.5
CCS(=O)(=O)n1nc(-c2ccc(Cl)cc2)nc1SCc1ccccc1	6.3	4.9	.	4.0	.	.
CCc1ccc(OCC(=O)N(Cc2cccs2)C2CCS(=O)(=O)C2)cc1 (configuration not stated)	2.2	5.2	-2.6	5.8	1.9	7.3
CC1CC(NS(=O)(=O)c2cccs2)CC(C)(C)C1 (configuration not stated)	2.7	-0.5	14.9	-3.3	7.6	28.8*
O=S(=O)(c1ccc(Br)cc1)N1CCn2c(nc3ccccc32)C1	-0.8	0.2	8.4	0.0	7.7	28.8*
COc1ccc(-c2cc(-c3ccco3)[nH]c(=O)c2C#N)cc1OC	-2.3	1.5	9.7	19.8	10.5	5.5
Cc1cc(S(=O)(=O)Nc2ccc(C(=O)NCC3(N(C)C)CCCCC3)cc2)ccc1F	-5.5	-0.1	6.1	-8.9	-6.8	-0.9
O=C(CCC(=O)N1CCN(S(=O)(=O)c2ccc(Cl)cc2)CC1)NC1CCCc2ccccc21 (configuration not stated)	-0.5	-0.1	-1.5	2.5	2.6	25.9*
CCCCCCCCCCCCCCC(O)C[N+](C)(CCO)CCO (configuration not stated)	.	.	-5.1	.	-4.7	3.6
CCC(C)c1ccccc1N1CC(C(=O)Nc2ccc(C)c(S(=O)(=O)N3CCOCC3)c2)CC1=O (configuration not stated)	0.4	-0.2	-5.2	7.3	2.1	2.8
